Reference: publication PMC8384837, “Expanding the binding specificity for RNA recognition by a PUF domain”

Legend:
Assay in all cases: yeast three-hybrid, YBZ-1, SC-Leu-His + 0.5 mM 3-AT, 4 days
Conditions in all cases: tags: N-Gal4 AD-HA kept; label: inside an RPR1-promoter hybrid RNA with tandem MS2 sites; ssRNA
PUM1 PUF domain R3-SRA = PUM1 PUF domain R3-SRA (Homo sapiens, UniProt Q14671 828-1176, C935S;Q939A)
In short: (§1)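 The interaction score is the log change in how often each variant appears, from input to selection. Frequencies came from PCR-amplified, Illumina-sequenced repeat regions of Pumilio-1 PUF domain libraries grown in strain YBZ-1 (LexA–MS2 coat fusion, HIS3 reporter) alongside matching RNA elements. Input plates were SC-Leu and selection plates were SC-Leu-His + 0.5 mM 3-AT, each for four days, and the log2 calculation used a pseudocount of 1 where a variant was absent.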

PUM1 PUF domain R3-VRM = PUM1 PUF domain R3-VRM (Homo sapiens, UniProt Q14671 828-1176, C935V;Q939M)
In short: as §1

PUM1 PUF domain R3-MRI = PUM1 PUF domain R3-MRI (Homo sapiens, UniProt Q14671 828-1176, C935M;Q939I)
In short: as §1

PUM1 PUF domain R3-VRC = PUM1 PUF domain R3-VRC (Homo sapiens, UniProt Q14671 828-1176, C935V;Q939C)
In short: as §1

PUM1 PUF domain R3-FWS = PUM1 PUF domain R3-FWS (Homo sapiens, UniProt Q14671 828-1176, C935F;R936W;Q939S)
In short: as §1

PUM1 PUF domain R4-WSW = PUM1 PUF domain R4-WSW (Homo sapiens, UniProt Q14671 828-1176, N971W;H972S;Q975W)
In short: as §1

PUM1 PUF domain R4-MNV = PUM1 PUF domain R4-MNV (Homo sapiens, UniProt Q14671 828-1176, N971M;H972N;Q975V)
In short: as §1

PUM1 PUF domain R4-GPC = PUM1 PUF domain R4-GPC (Homo sapiens, UniProt Q14671 828-1176, N971G;H972P;Q975C)
In short: as §1

PUM1 PUF domain R4-YFG = PUM1 PUF domain R4-YFG (Homo sapiens, UniProt Q14671 828-1176, N971Y;H972F;Q975G)
In short: as §1

PUM1 PUF domain R1-NWR = PUM1 PUF domain R1-NWR (Homo sapiens, UniProt Q14671 828-1176, S863N;R864W;Q867R)
In short: as §1

PUM1 PUF domain R5-PYF = PUM1 PUF domain R5-PYF (Homo sapiens, UniProt Q14671 828-1176, C1007P;R1008Y;Q1011F)
In short: as §1

PUM1 PUF domain R5-RKE = PUM1 PUF domain R5-RKE (Homo sapiens, UniProt Q14671 828-1176, C1007R;R1008K;Q1011E)
In short: as §1

PUM1 PUF domain R4-QHR = PUM1 PUF domain R4-QHR (Homo sapiens, UniProt Q14671 828-1176, N971Q;Q975R)
In short: as §1

PUM1 PUF domain R8-TWR = PUM1 PUF domain R8-TWR (Homo sapiens, UniProt Q14671 828-1176, N1122T;Y1123W;Q1126R)
In short: as §1

PUM1 PUF domain R8-PWK = PUM1 PUF domain R8-PWK (Homo sapiens, UniProt Q14671 828-1176, N1122P;Y1123W;Q1126K)
In short: as §1

PUM1 PUF domain R5-DYG = PUM1 PUF domain R5-DYG (Homo sapiens, UniProt Q14671 828-1176, C1007D;R1008Y;Q1011G)
In short: as §1

PUM1 PUF domain R5-SDE = PUM1 PUF domain R5-SDE (Homo sapiens, UniProt Q14671 828-1176, C1007S;R1008D;Q1011E)
In short: as §1

PUM1 PUF domain R4-RMG = PUM1 PUF domain R4-RMG (Homo sapiens, UniProt Q14671 828-1176, N971R;H972M;Q975G)
In short: as §1

PUM1 PUF domain R6-KFG = target: T1, PUM1 PUF domain R6-KFG (Homo sapiens, UniProt Q14671 828-1176, N1043K;Y1044F;Q1047G)
T1 sequence: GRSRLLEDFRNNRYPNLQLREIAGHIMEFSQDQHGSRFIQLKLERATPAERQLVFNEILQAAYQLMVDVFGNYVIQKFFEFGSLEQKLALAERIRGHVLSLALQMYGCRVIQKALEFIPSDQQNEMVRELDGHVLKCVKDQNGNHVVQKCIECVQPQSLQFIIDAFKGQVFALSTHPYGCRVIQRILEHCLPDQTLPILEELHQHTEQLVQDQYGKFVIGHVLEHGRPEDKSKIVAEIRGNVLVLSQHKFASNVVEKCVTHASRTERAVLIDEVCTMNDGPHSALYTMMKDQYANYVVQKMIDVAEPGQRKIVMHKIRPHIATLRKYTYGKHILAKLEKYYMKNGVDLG
In short: as §1

PUM1 PUF domain R3-IRC = PUM1 PUF domain R3-IRC (Homo sapiens, UniProt Q14671 828-1176, C935I;Q939C)
In short: as §1

GGCUAGAACUAGUGGAUCCCCCGGCGCCCGGCGGCUCGAGCCCGGGUAAGUGUAAGUAGUCUGCAUGCCGCCGGGCGCCAUGCCUGCAGGUCGACUCUAGAAAACAUG
binding signal (PUM1 PUF domain R3-SRA): 3.65 log2 enrichment (interaction score) | binding signal (PUM1 PUF domain R3-VRM): 1.15 log2 enrichment (interaction score) | binding signal (PUM1 PUF domain R3-MRI): 5.12 log2 enrichment (interaction score) | binding signal (PUM1 PUF domain R3-VRC): 0.33 log2 enrichment (interaction score) | binding signal (PUM1 PUF domain R3-FWS): 7.37 log2 enrichment (interaction score)

GGCUAGAACUAGUGGAUCCCCCGGCGCCCGGCGGCUCGAGCCCGGGUAAGUGUAUAUAGUCUGCAUGCCGCCGGGCGCCAUGCCUGCAGGUCGACUCUAGAAAACAUG
binding signal (PUM1 PUF domain R4-WSW): 3.38 log2 enrichment (interaction score) | binding signal (PUM1 PUF domain R4-MNV): 3.98 log2 enrichment (interaction score) | binding signal (PUM1 PUF domain R4-GPC): 2.93 log2 enrichment (interaction score) | binding signal (PUM1 PUF domain R4-YFG): 3.63 log2 enrichment (interaction score)

GGCUAGAACUAGUGGAUCCCCCGGCGCCCGGCGGCUCGAGCCCGGGUAAGUGUAAAUCGUCUGCAUGCCGCCGGGCGCCAUGCCUGCAGGUCGACUCUAGAAAACAUG
binding signal (PUM1 PUF domain R1-NWR): 6.94 log2 enrichment (interaction score)

GGCUAGAACUAGUGGAUCCCCCGGCGCCCGGCGGCUCGAGCCCGGGUAAGUGUUAAUAGUCUGCAUGCCGCCGGGCGCCAUGCCUGCAGGUCGACUCUAGAAAACAUG
binding signal (PUM1 PUF domain R5-PYF): 2.41 log2 enrichment (interaction score) | binding signal (PUM1 PUF domain R5-RKE): 3.74 log2 enrichment (interaction score)

GGCUAGAACUAGUGGAUCCCCCGGCGCCCGGCGGCUCGAGCCCGGGUAAGUGUACAUAGUCUGCAUGCCGCCGGGCGCCAUGCCUGCAGGUCGACUCUAGAAAACAUG
binding signal (PUM1 PUF domain R4-QHR): 2.26 log2 enrichment (interaction score) | binding signal (PUM1 PUF domain R4-WSW): 2.13 log2 enrichment (interaction score) | binding signal (PUM1 PUF domain R4-MNV): 0.87 log2 enrichment (interaction score) | binding signal (PUM1 PUF domain R4-GPC): 1.58 log2 enrichment (interaction score)

GGCUAGAACUAGUGGAUCCCCCGGCGCCCGGCGGCUCGAGCCCGGGUAAGUGUAAUUAGUCUGCAUGCCGCCGGGCGCCAUGCCUGCAGGUCGACUCUAGAAAACAUG
binding signal (PUM1 PUF domain R3-SRA): 0.68 log2 enrichment (interaction score) | binding signal (PUM1 PUF domain R3-VRM): 1.73 log2 enrichment (interaction score) | binding signal (PUM1 PUF domain R3-MRI): 1.25 log2 enrichment (interaction score) | binding signal (PUM1 PUF domain R3-FWS): 2.99 log2 enrichment (interaction score)

GGCUAGAACUAGUGGAUCCCCCGGCGCCCGGCGGCUCGAGCCCGGGUAAGCGUAAAUAGUCUGCAUGCCGCCGGGCGCCAUGCCUGCAGGUCGACUCUAGAAAACAUG
binding signal (PUM1 PUF domain R8-TWR): 5.17 log2 enrichment (interaction score) | binding signal (PUM1 PUF domain R8-PWK): 5.71 log2 enrichment (interaction score)

GGCUAGAACUAGUGGAUCCCCCGGCGCCCGGCGGCUCGAGCCCGGGUAAGUGUAAAUUGUCUGCAUGCCGCCGGGCGCCAUGCCUGCAGGUCGACUCUAGAAAACAUG
binding signal (PUM1 PUF domain R1-NWR): 4.99 log2 enrichment (interaction score)

GGCUAGAACUAGUGGAUCCCCCGGCGCCCGGCGGCUCGAGCCCGGGUAAGUGUCAAUAGUCUGCAUGCCGCCGGGCGCCAUGCCUGCAGGUCGACUCUAGAAAACAUG
binding signal (PUM1 PUF domain R5-RKE): 3.39 log2 enrichment (interaction score) | binding signal (PUM1 PUF domain R5-DYG): 3.79 log2 enrichment (interaction score)

GGCUAGAACUAGUGGAUCCCCCGGCGCCCGGCGGCUCGAGCCCGGGUAAGUGUGAAUAGUCUGCAUGCCGCCGGGCGCCAUGCCUGCAGGUCGACUCUAGAAAACAUG
binding signal (PUM1 PUF domain R5-SDE): 2.31 log2 enrichment (interaction score)

GGCUAGAACUAGUGGAUCCCCCGGCGCCCGGCGGCUCGAGCCCGGGUAAGUGUAAAUAGUCUGCAUGCCGCCGGGCGCCAUGCCUGCAGGUCGACUCUAGAAAACAUG
binding signal (PUM1 PUF domain R4-RMG): 2.77 log2 enrichment (interaction score) | binding signal (PUM1 PUF domain R4-WSW): 4.02 log2 enrichment (interaction score) | binding signal (PUM1 PUF domain R3-SRA): 3.83 log2 enrichment (interaction score) | binding signal (PUM1 PUF domain R3-VRM): 3.67 log2 enrichment (interaction score) | binding signal (PUM1 PUF domain R8-TWR): 4.94 log2 enrichment (interaction score) | binding signal (PUM1 PUF domain R5-DYG): 3.86 log2 enrichment (interaction score) | binding signal (PUM1 PUF domain R3-VRC): 3.72 log2 enrichment (interaction score) | binding signal (PUM1 PUF domain R6-KFG): 3.39 log2 enrichment (interaction score) | binding signal (PUM1 PUF domain R3-IRC): 2.81 log2 enrichment (interaction score) | binding signal (PUM1 PUF domain R4-GPC): 4.57 log2 enrichment (interaction score) | binding signal (PUM1 PUF domain R4-YFG): 2.07 log2 enrichment (interaction score) | binding signal (PUM1 PUF domain R3-FWS): 3.07 log2 enrichment (interaction score)
